The campaign covered roughly 5,500 compounds. About 2,000 (36%) were called active. Roughly 18% stayed inconclusive and do not appear here. The list shows a part of the results. A number with no mark means an inactive call. Rule as the data show it: active = normalized growth mostly below about 0.91 (no sharp cut-off); inconclusive = no clear call, values can overlap the other calls; inactive = mostly above about 0.92.
Experiment: chemical genetic growth profiling, strain panel (AID 1159580);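 also: tested at 20 µM; growth read once vehicle control cultures reached saturation at 30 °C; 1 = growth at the plate median or of vehicle wells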
Settings: growth OD

Cc1ccc(C(C)C)c(O)c1C(=O)O showed a normalized growth (S. cerevisiae deletion strains, locus YAL013W, strain DEP1, stronger effect = lower value) of 0.993, a normalized growth (S. cerevisiae deletion strains, locus YBR021W, strain FUR4, stronger effect = lower value) of 0.912 and a normalized growth (S. cerevisiae deletion strains, locus YBR229C, strain ROT2, stronger effect = lower value) of 0.986. It also gave a normalized growth (S. cerevisiae deletion strains, locus YCL029C, strain bik1, stronger effect = lower value) of 0.951, a normalized growth (S. cerevisiae deletion strains, locus YDL035C, strain GPR1, stronger effect = lower value) of 0.997 and a normalized growth (S. cerevisiae deletion strains, locus YDL074C, strain BRE1, stronger effect = lower value) of 0.998. The normalized growth (S. cerevisiae deletion strains, locus YDL101C, strain DUN1, stronger effect = lower value) was 0.999, the normalized growth (S. cerevisiae deletion strains, locus YDL134C, strain PPH21, stronger effect = lower value) was 0.998 and the normalized growth (S. cerevisiae deletion strains, locus YDL185W, strain tfp1, stronger effect = lower value) was 0.784 (active). It also gave a normalized growth (S. cerevisiae deletion strains, locus YDL192W, strain arf1, stronger effect = lower value) of 0.95, a normalized growth (S. cerevisiae deletion strains, locus YDR101C, strain arx1, stronger effect = lower value) of 0.971 and a normalized growth (S. cerevisiae deletion strains, locus YDR162C, strain NBP2, stronger effect = lower value) of 0.977. For the same compound, the normalized growth (S. cerevisiae deletion strains, locus YDR318W, strain mcm21, stronger effect = lower value) was 0.96, the normalized growth (S. cerevisiae deletion strains, locus YDR388W, stronger effect = lower value) was 0.935 and the normalized growth (S. cerevisiae deletion strains, locus YDR502C, strain sam2, stronger effect = lower value) was 0.957. For the same compound, the normalized growth (S. cerevisiae deletion strains, locus YEL061C, strain CIN8, stronger effect = lower value) was 0.981, the normalized growth (S. cerevisiae deletion strains, locus YER110C, stronger effect = lower value) was 0.959 and the normalized growth (S. cerevisiae deletion strains, locus YER155C, strain BEM2, stronger effect = lower value) was 0.914 (active). For the same compound, the normalized growth (S. cerevisiae deletion strains, locus YER167W, strain BCK2, stronger effect = lower value) was 0.973, the normalized growth (S. cerevisiae deletion strains, locus YGL078C, strain dbp3, stronger effect = lower value) was 0.859 (active) and the normalized growth (S. cerevisiae deletion strains, locus YGL086W, strain mad1, stronger effect = lower value) was 0.975. It also gave a normalized growth (S. cerevisiae deletion strains, locus YGL248W, strain PDE1, stronger effect = lower value) of 0.995, a normalized growth (S. cerevisiae deletion strains, locus YGR078C, strain PAC10, stronger effect = lower value) of 1 and a normalized growth (S. cerevisiae deletion strains, locus YGR135W, strain pre9, stronger effect = lower value) of 0.975. The normalized growth (S. cerevisiae deletion strains, locus YGR252W, strain gcn5, stronger effect = lower value) was 0.919, the normalized growth (S. cerevisiae deletion strains, locus YHR030C, strain SLT2, stronger effect = lower value) was 0.97 and the normalized growth (S. cerevisiae deletion strains, locus YHR079C, strain IRE1 (second series), stronger effect = lower value) was 0.936. The normalized growth (S. cerevisiae deletion strains, locus YHR094C, strain hxt1, stronger effect = lower value) was 0.923 (active), the normalized growth (S. cerevisiae deletion strains, locus YHR129C, strain ARP1, stronger effect = lower value) was 0.965 and the normalized growth (S. cerevisiae deletion strains, locus YHR200W, strain rpn10, stronger effect = lower value) was 0.945. For the same compound, the normalized growth (S. cerevisiae deletion strains, locus YIL066C, strain RNR3, stronger effect = lower value) was 1.01, the normalized growth (S. cerevisiae deletion strains, locus YIL073C, strain SPO22, stronger effect = lower value) was 1 and the normalized growth (S. cerevisiae deletion strains, locus YIL125W, strain kgd1, stronger effect = lower value) was 0.808 (active). It also gave a normalized growth (S. cerevisiae deletion strains, locus YIR030C, strain dcg1, stronger effect = lower value) of 0.949, a normalized growth (S. cerevisiae deletion strains, locus YJL095W, strain BCK1, stronger effect = lower value) of 0.992 and a normalized growth (S. cerevisiae deletion strains, locus YJL134W, strain LCB3, stronger effect = lower value) of 0.955. For the same compound, the normalized growth (S. cerevisiae deletion strains, locus YJL168C, strain set2, stronger effect = lower value) was 0.921 (active), the normalized growth (S. cerevisiae deletion strains, locus YJL187C, strain SWE1 (second series), stronger effect = lower value) was 1.01 and the normalized growth (S. cerevisiae deletion strains, locus YJR043C, strain POL32, stronger effect = lower value) was 0.981. For the same compound, the normalized growth (S. cerevisiae deletion strains, locus YJR075W, strain HOC1, stronger effect = lower value) was 0.998, the normalized growth (S. cerevisiae deletion strains, locus YKL009W, strain mrt4, stronger effect = lower value) was 0.897 and the normalized growth (S. cerevisiae deletion strains, locus YKL068W, stronger effect = lower value) was 0.82 (active). For the same compound, the normalized growth (S. cerevisiae deletion strains, locus YKL085W, strain MDH1 (second series), stronger effect = lower value) was 0.83 (active), the normalized growth (S. cerevisiae deletion strains, locus YKL085W, strain MDH1, stronger effect = lower value) was 0.83 (active) and the normalized growth (S. cerevisiae deletion strains, locus YKL190W, strain CNB1, stronger effect = lower value) was 0.987. For the same compound, the normalized growth (S. cerevisiae deletion strains, locus YKR001C, strain vps1, stronger effect = lower value) was 0.917, the normalized growth (S. cerevisiae deletion strains, locus YLR039C, strain RIC1, stronger effect = lower value) was 0.943 and the normalized growth (S. cerevisiae deletion strains, locus YLR058C, strain SHM2, stronger effect = lower value) was 0.995. The normalized growth (S. cerevisiae deletion strains, locus YLR102C, strain apc9, stronger effect = lower value) was 0.918 (active), the normalized growth (S. cerevisiae deletion strains, locus YLR262C, strain YPT6, stronger effect = lower value) was 0.986 and the normalized growth (S. cerevisiae deletion strains, locus YLR268W, strain sec22, stronger effect = lower value) was 0.96. For the same compound, the normalized growth (S. cerevisiae deletion strains, locus YLR330W, strain CHS5, stronger effect = lower value) was 0.947, the normalized growth (S. cerevisiae deletion strains, locus YLR342W, strain FKS1 (second series), stronger effect = lower value) was 0.973 and the normalized growth (S. cerevisiae deletion strains, locus YLR371W, strain rom2, stronger effect = lower value) was 0.94. It also gave a normalized growth (S. cerevisiae deletion strains, locus YLR418C, strain cdc73, stronger effect = lower value) of 0.946, a normalized growth (S. cerevisiae deletion strains, locus YML016C, strain PPZ1, stronger effect = lower value) of 0.977 and a normalized growth (S. cerevisiae deletion strains, locus YML032C, strain rad52, stronger effect = lower value) of 0.959. The normalized growth (S. cerevisiae deletion strains, locus YML124C, strain tub3, stronger effect = lower value) was 0.929 (active), the normalized growth (S. cerevisiae deletion strains, locus YMR078C, strain ctf18, stronger effect = lower value) was 0.916 and the normalized growth (S. cerevisiae deletion strains, locus YMR223W, strain ubp8, stronger effect = lower value) was 0.972. The normalized growth (S. cerevisiae deletion strains, locus YMR263W, strain SAP30, stronger effect = lower value) was 0.989, the normalized growth (S. cerevisiae deletion strains, locus YMR307W, strain GAS1, stronger effect = lower value) was 0.967 and the normalized growth (S. cerevisiae deletion strains, locus YNL067W, strain RPL9B, stronger effect = lower value) was 0.997. For the same compound, the normalized growth (S. cerevisiae deletion strains, locus YNL128W, strain TEP1, stronger effect = lower value) was 1.01, the normalized growth (S. cerevisiae deletion strains, locus YNL233W, strain BNI4, stronger effect = lower value) was 0.993 and the normalized growth (S. cerevisiae deletion strains, locus YNL250W, strain rad50, stronger effect = lower value) was 0.848 (active). For the same compound, the normalized growth (S. cerevisiae deletion strains, locus YNL271C, strain bni1, stronger effect = lower value) was 0.831 (active), the normalized growth (S. cerevisiae deletion strains, locus YNL298W, strain CLA4, stronger effect = lower value) was 0.842 (active) and the normalized growth (S. cerevisiae deletion strains, locus YNL307C, strain MCK1, stronger effect = lower value) was 0.928. For the same compound, the normalized growth (S. cerevisiae deletion strains, locus YNR052C, strain pop2, stronger effect = lower value) was 0.951, the normalized growth (S. cerevisiae deletion strains, locus YOL006C, strain TOP1, stronger effect = lower value) was 0.977 and the normalized growth (S. cerevisiae deletion strains, locus YOL012C, strain htz1) was 1.59. It also gave a normalized growth (S. cerevisiae deletion strains, locus YOL147C, strain pex11, stronger effect = lower value) of 0.937, a normalized growth (S. cerevisiae deletion strains, locus YOR061W, strain CKA2, stronger effect = lower value) of 0.989 and a normalized growth (S. cerevisiae deletion strains, locus YOR069W, strain VPS5, stronger effect = lower value) of 0.974. The normalized growth (S. cerevisiae deletion strains, locus YOR136W, strain idh2, stronger effect = lower value) was 0.979, the normalized growth (S. cerevisiae deletion strains, locus YOR144C, strain elg1, stronger effect = lower value) was 0.928 (active) and the normalized growth (S. cerevisiae deletion strains, locus YOR184W, strain ser1, stronger effect = lower value) was 0.962. The normalized growth (S. cerevisiae deletion strains, locus YOR316C, strain cot1, stronger effect = lower value) was 0.93, the normalized growth (S. cerevisiae deletion strains, locus YPL241C, strain CIN2, stronger effect = lower value) was 0.971 and the normalized growth (S. cerevisiae deletion strains, locus YPR119W, strain clb2, stronger effect = lower value) was 0.918 (active). For the same compound, the normalized growth (S. cerevisiae deletion strains, locus YPR141C, strain kar3, stronger effect = lower value) was 0.797 (active), the normalized growth (S. cerevisiae deletion strains, locus YPR163C, strain tif3, stronger effect = lower value) was 0.908 (active) and the normalized growth (S. cerevisiae deletion strains, locus YPR167C, strain met16, stronger effect = lower value) was 0.936. The normalized growth (S. cerevisiae deletion strains, strain wtn01, stronger effect = lower value) was 0.955 and the normalized growth (S. cerevisiae strains, strain wild type, stronger effect = lower value) was 0.988.

Reference: PubChem BioAssay AID1159580 (chemical genetic matrix, 2015)
